# SMN2 splice enh: enhancers of SMN2 splice variant expression; HEK293 SMN2-luciferase splicing reporter, luminescence, 30-36 h; Potency, µM (series often up to 46.1 µM), without a hit: top-dose activity change, positive = activation, hits mostly activators; actives 2.8% (n = 210,000); AID 1458; note: % of control where 0% means no effect; nearly all actives have a fitted effect of over 55% in size
#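 qHTS luciferase splicing reporter: luminescence rises when SMN2 exon 7 is included in transfected HEK293 cells. Compound exposure lasted 30-36 h at 37C, with 4.5 mM final sodium butyrate as control, followed by a ONE-Glo read.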
# NPC1 promoter act: NPC1 promoter activation; Potency, µM (highest dose often 9.22 µM), for inactives: at the highest dose activation, usual class: activators; Huh7 NPC1 promoter luciferase reporter, 24 h; actives 2.4% (n = 320,000); note: % of control where 0% means no effect; nearly all actives have a fitted effect of over 60% in size
#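 Luminescence read-out of NPC1 promoter-driven luciferase in stably transfected Huh7 cells; compounds delivered in DMSO and left 24 h at 37C, 5% CO2, qHTS titration format.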
# FLuc counter: counter-screen for miR-21 project: firefly luciferase inhibitors or activators; purified FLuc, Km substrates, luminescence inhibition; actives 6.9% (n = 360,000); Potency, µM (titrated, usually from 57.5 µM), for inactives: at the top dose activity change, negative = inhibition, actives largely listed as inhibitors; P08659;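 note: plate controls were vehicle for no effect and reference inhibitor for full effect; nearly all actives have a fitted effect of over 55% in size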
# Target sequence (P08659 whole entry, looked up): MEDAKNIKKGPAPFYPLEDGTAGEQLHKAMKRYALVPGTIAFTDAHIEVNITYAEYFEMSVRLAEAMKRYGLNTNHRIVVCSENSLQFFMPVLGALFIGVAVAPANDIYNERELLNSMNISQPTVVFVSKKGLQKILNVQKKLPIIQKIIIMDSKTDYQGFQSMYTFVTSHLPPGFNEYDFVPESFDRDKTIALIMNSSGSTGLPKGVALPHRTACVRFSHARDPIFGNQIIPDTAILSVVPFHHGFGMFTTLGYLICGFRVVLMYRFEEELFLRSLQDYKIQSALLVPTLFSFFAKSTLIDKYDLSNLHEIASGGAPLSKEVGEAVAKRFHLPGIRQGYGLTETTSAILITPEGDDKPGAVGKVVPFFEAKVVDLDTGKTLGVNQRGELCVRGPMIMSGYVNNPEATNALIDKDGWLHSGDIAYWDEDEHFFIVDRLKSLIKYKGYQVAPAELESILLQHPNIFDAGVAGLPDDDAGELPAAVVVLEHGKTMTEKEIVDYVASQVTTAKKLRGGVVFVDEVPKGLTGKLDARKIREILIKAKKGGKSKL
#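 Purified P. pyralis luciferase, 10 nM final, with Km-level 10 uM D-luciferin and 10 uM ATP in 50 mM Tris acetate pH 7.5, 10 mM Mg acetate, 0.01% Tween-20, 0.05% BSA; 6-point qHTS titration about 60 µM downward; luminescence read.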
# Rab9 prom act: Rab9 promoter activation. Huh7 Rab9 promoter-luciferase reporter, luminescence, 24 h. Potency, µM (titrated, usually from 9.22 µM), inactives show at the top dose activation, negative = inhibition, most hits filed as activators. actives 2.8% (n = 320,000). AID 485297; note: % of control where 0% means no effect; nearly all actives have a fitted effect of over 60% in size
#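 Cells were plated at 1500 per well in reduced-serum medium with 10% FBS and left 2 h. Compound in DMSO was then added for 24 h at 37 °C. Reporter signal was read by luminescence after 10 min with luciferase detection reagent.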
# Luc counter: Kinase-Glo luciferase inhibition (counter-screen); Potency, µM (doses to about 38.3 µM), for inactives: top-dose activity change, negative = inhibition, hits mostly inhibitors; Q27757; actives 0.28% (n = 200,000); Kinase-Glo luciferase, ATP luminescence, 8 min; note: % is set by controls: 0 for no effect and ±100 for the full control effect; nearly all actives have a fitted effect of over 60% in size
#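 Compound is pinned into ATP-containing buffer (10 uM ATP, imidazole pH 7.2, 7 mM MgCl2). Kinase-Glo luciferase reagent is then added. Light output is recorded following an 8-min room-temperature incubation.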
# Active calls of the source: *; ? = inconclusive; . = no result shown; [ ] = another dose, or the depositor's remark. Most compounds without a hit are left out; they make up all but 7.3% or so of the library. Calls come from the whole dose curve; as a rule, active = well fitted curve in the direction sought with a large enough effect; inconclusive = small, poorly fitted or top-dose-only effect, or another doubt; inactive = no such curve, though single readings can be large; an effect the other way counts as inactive or inconclusive. Potency is the fitted concentration of half-maximal effect.
SMILES,SMN2 splice enh,NPC1 promoter act,FLuc counter,Rab9 prom act,Luc counter
Cc1cccc(OCC(=O)Nc2ccc(C(=O)Nc3ccccc3C(=O)O)cc2)c1C,.,0%,4%,-2%,.
CCOC(=O)c1cnc(NCc2ccc(Cl)cc2)c2ccccc12,.,.,0%,.,.
Nc1n[nH]c(N)c1N=Nc1ccc(Cl)cc1,16%,9%,15µM*,22%,4%
Cn1ccc(C(=O)NC(=S)Nc2ccc([N+](=O)[O-])cc2O)n1,.,2.2µM*,12µM*,2.8µM*,.
CCOC(=O)C(Cc1c[nH]c2ccccc12)NC(=O)COc1ccc(CC)cc1 (stereo not given),-11%,.,-21%,.,.
CC(=O)c1c(C)[nH]c(C(=O)Nc2ccc(Cl)cc2)c1C,.,3.2µM*,9.5µM*,1.8µM*,.
COc1cccc(CN2C(=O)c3ccccc3Sc3ccc(C(=O)NCc4ccccc4)cc32)c1,-2%,.,-2%,.,.
Fc1ccc(-n2nnc(-c3ccccc3Cl)n2)cc1,.,-6%,0%,-4%,.
CCN(CC)c1ccc(/C=N/NC(=O)CNC(=O)c2ccc3c(c2)OCCO3)cc1,.,3%,17µM*,6%,.
Oc1ccc(-c2csc(-c3cccnc3)n2)cc1O,.,21%,17µM*,-15%,.
CCc1ccccc1NC(=O)CN(C)C(=O)CSc1nnc(Nc2ccc(C)cc2)s1,-23%,0%,9.5µM*,-4%,-2%
Cc1occc1C(=O)Nc1cc(C(C)(C)C)on1,14µM*,2.8µM*,6µM*,1.6µM*,11µM*
Cc1nc(C)c(C(=O)Nc2ccccc2)s1,-7%,1%,-15%,?,-7%
CCCCN(Cc1cc2ccccc2[nH]c1=O)C(=O)c1cccc(Cl)c1,-3%,.,4%,.,.
CN(C)C(=O)C1CCN(Cc2c[nH]c3ccccc23)CC1,-1%[9.22 µM],.,.,.,-3%[7.66 µM]
N/C(Cc1ccc([N+](=O)[O-])cc1)=N\OC(=O)c1ccccc1Br,-1%,1%,-15%,-1%,1%
CCCCNc1ncnc2c1cnn2-c1ccc(Cl)cc1,5µM*,?,2.7µM*,?,0%
CCC(C)c1ccc(-c2cc(C(=O)OCC(=O)Nc3cc(C)on3)c3ccccc3n2)cc1 (stereo not given),22µM*,?,2.7µM*,1.6µM*,0%
CCc1ccccc1N1CC(c2nc3ccccc3n2CCOc2ccc(Cl)c(C)c2)CC1=O (stereo not given),-64%,.,-15%,.,.
CC(C)(C)c1ccc(NC(=O)COC(=O)C2CCCC2)cc1,.,-1%,11µM*,2%,.
CCN1CCc2nc(NC(=O)c3ccc4c(c3)OCCO4)sc2C1,?,?,11µM*,?,-4%
COc1ccc(-c2nnc(SCC(=O)Oc3c(C)cccc3C)o2)cc1OC,.,.,-2%,.,.
O=C(CSc1nc2c([nH]c3ccccc32)c(=O)n1-c1ccccc1F)Nc1cccc(C(F)(F)F)c1,.,.,0%,.,.
C/C(CC(=O)Nc1cc(C)ccn1)=N\NC(=O)COc1cccc(C)c1,2%,-6%,13µM*,-5%,0%
O=c1c2ccccc2nnn1CSc1ccc2c(c1)OCCO2,7.1µM*,1.6µM*,9.5µM*,1.8µM*,-6%
SMILES,SMN2 splice enh,NPC1 promoter act,FLuc counter,Rab9 prom act,Luc counter
CC(=O)c1cccc(NC(=O)c2c(C)nn(-c3ccccc3)c2Cl)c1,-6%,21%,?,11%,-2%
O=c1cc(N2CCN(c3cccc(Cl)c3)CC2)[nH]c(=O)n1C1CCCCC1,7.9µM*,3%,0%,-33%,0%
Cc1cc(NC(=O)c2cc(-c3ccc(OC(C)C)cc3)nc3ccccc23)no1,.,19%,3µM*,19%,.
COC(=O)N/N=C(\C)c1ccco1,-1%,-2%,-2%,3%,-4%
CCOc1ccccc1CNC(=O)c1cn(-c2ccc(OC)cc2)c(=O)c2ccccc12,.,.,9.5µM*,.,.
C(=C\n1nnc2ccccc21)/c1ccccn1,.,2µM*,4.3µM*,1.1µM*,.
Cc1nc2ccc(S(=O)(=O)NCC(=O)Nc3ccc(F)cc3F)cc2s1,20%,.,2%,.,.
c1ccc2c(-c3nnc4n3CCCCC4)c[nH]c2c1,-22%,0%,-4%,-24%,-2%
O=C(Nc1cc(-c2ccccc2)cs1)c1ccco1,.,?,7.6µM*,3.5µM*,.
CCCCOC(=O)c1[nH]c2c(c1C)C(=O)CC(c1cc(OC)c(OC)c(OC)c1)C2 (stereo not given),-75%,-20%,7%,-25%,3%
O=C(COc1ccccc1Cl)N1CCc2ccccc21,.,2µM*,6.7µM*,1.3µM*,.
CCOC(=O)C1CCCN(C(=O)c2nn(-c3ccc(C)cc3)c(=O)c3c2c2ccccc2n3C)C1 (stereo not given),4%,.,-2%,.,.
CCCCOC(=O)c1ccc(OC(=O)c2sc3ncn(Cc4cccc(F)c4)c(=O)c3c2C)cc1,.,.,2%,.,.
Cc1cc(C)cc(C(=O)O/N=C(\N)c2ccc(Br)cc2)c1,15%,?,-20%,?,-3%
CCOC(=O)C1CCN(C(c2ccccc2OC)c2c(O)cc(C)n(CCOC)c2=O)CC1 (stereo not given),.,.,2%,.,.
COc1cccc(-c2nnc(NC(=O)c3cccs3)s2)c1,18µM*,?,2.4µM*,?,-5%
O=C(Cn1cc(S(=O)(=O)Cc2cccc(Cl)c2)c2ccccc21)Nc1ccccc1Cl,.,.,-3%,.,.
Cc1ccccc1NC(=O)NNC(=O)c1ccc2ccccc2c1,.,-1%,-1%,-3%,.
COc1ccc(CNC(=O)Cn2nc(C)c3nn(-c4ccc(Cl)cc4)c(C)c3c2=O)cc1,.,.,-5%,.,.
O=C(NNC1=NCCCCC1)Nc1cccc(Cl)c1,22µM*,?,17µM*,1.1µM*,0%
CN1CCN(C(c2cccc(Br)c2)c2sc3nc(-c4ccco4)nn3c2O)CC1 (stereo not given),.,.,-10%,.,.
O=C(CNC(=O)c1ccc2c(c1)OCCO2)N/N=C/c1ccc(O)cc1O,7%,-2%,-14%,2%,0%
Cc1nc2sccn2c(=O)c1S(=O)(=O)NCc1ccc(F)cc1,.,.,-1%,.,.
CCc1ccc(-n2nc3ccc(NC(=O)c4cc(Cl)c(OC)c(Cl)c4)cc3n2)cc1,5%,.,54%,.,.
Cc1nc2ccc(S(=O)(=O)Nc3cc(-c4nc5cccnc5s4)ccc3C)cc2s1,16µM*,-5%,19µM*,2%,0%
COc1cccc(-c2nc3ccccc3s2)c1,?,13%,0.85µM*,?,-3%
CCc1nnc(NC(=O)c2csc3c2CCC(C)C3)s1 (stereo not given),?,?,-8%,2µM*,-1%
COc1ccc(C(=O)Nc2ccc(S(=O)(=O)Nc3onc(C)c3C)cc2)cc1,3%,0%,21µM*,-6%,2%
Cc1ccc(C(=O)Nc2ccc(N3CCN(C)CC3)cc2)cc1C,.,0.79µM*,3.4µM*,0.71µM*,.
COc1cc(C(=O)Nc2ccc3ccccc3c2)cc(OC)c1OC,.,-21%,19µM*,0%,.

# Source: PubChem (National Center for Advancing Translational Sciences (NCATS))
